Experimental findings from ChEMBL document CHEMBL1157539, “Thousands of chemical starting points for antimalarial lead identification” (Nature, 2010) are described below.

Holding throughout (assay type): functional
Experiment [1] concerns Plasmodium falciparum. Kind of experiment: GSK_TCMDC: Inhibition of Plasmodium falciparum 3D7 in whole red blood cells, using parasite LDH activity as an index of growth. Test compounds present at 2uM.
The subject of experiment [2] is Plasmodium falciparum. Kind of experiment: GSK_TCMDC: Inhibition of Plasmodium falciparum Dd2 in whole red blood cells, using parasite LDH activity as an index of growth. Test compounds present at 2uM.
Another experiment concerns HepG2. Kind of experiment: GSK_TCMDC: Percent inhibition of human HepG2 cell line. Test compounds present at 10uM.

Usually Inhibition stands for the drop in the measured response relative to a control, in per cent. A low value points to a response near the control. Take `O=C(O)C(F)(F)F.c1ccc2[nH]c(-c3ccc(-c4ccc(CN5CCN(CCN6CCOCC6)CC5)cc4)cc3)nc2c1`: the values for the Inhibition in the experiment with Plasmodium falciparum [1], in the experiment on Plasmodium falciparum [2] and in the experiment with HepG2 were 98%, 99% and 43%, respectively.
On the same counts, the results for `Cc1cnc(N2CCN(CC3CCN(C)CC3)CC2)nc1Oc1ccc(-n2ccnc2)cc1.O=C(O)C(F)(F)F` are 99%, 66% and 9%.
Turning to `COc1ccc2nc(C)cc(N/N=C/c3ccccc3[N+](=O)[O-])c2c1`, the Inhibition was 100% with Plasmodium falciparum [1], 99% with Plasmodium falciparum [2] and 2% in the experiment with HepG2.
On the same counts, the results for `Cc1nc(-c2ccc(-c3ccc(C(=O)Nc4ccc(I)c(OCCN5CCCC5)c4)cc3)c(C)c2)no1.Cl` are 95%, 35% and 96%.
As to `Cn1nccc1C(=O)NCCNCc1ccc(-c2ccc(-c3nc4cc(C(F)(F)F)ccc4[nH]3)s2)cc1.O=C(O)C(F)(F)F`, the values for the Inhibition in the experiment with Plasmodium falciparum [1], in the experiment on Plasmodium falciparum [2] and with HepG2 were 100%, 99% and 48%, respectively.
As for `COc1cc(NC(=O)c2c(-c3c(Cl)cccc3Cl)noc2C)c(OC)cc1Cl`, the Inhibition is 85% in the experiment on Plasmodium falciparum [1], 67% in the experiment with Plasmodium falciparum [2] and 4% with HepG2.
On the same counts, the results for `CCc1cn2c3c(cc(C(=O)N[C@@H](Cc4ccccc4)[C@H](O)CNC4CCCCC4)cc13)N(C)S(=O)(=O)C2.O=CO` are 99%, 99% and 20%.
On the same counts, the results for `N#Cc1ccc(N/C(=N\c2ccccc2Br)N(C2CCCCC2)C2CCCCC2)c(O)c1` are 99%, 96% and 4%.
Take `CC(=O)Nc1sc(C)c(C)c1CN1CCc2ccccc2C1`: the Inhibition with Plasmodium falciparum [1] was found to be 93%; in the experiment on Plasmodium falciparum [2], 94%; with HepG2, 0%.
Take `O=C(NCCCNc1nc2ccccc2[nH]1)c1cccc(OC(F)(F)F)c1`: the Inhibition was found to be 100% in the experiment on Plasmodium falciparum [1], 27% in the experiment with Plasmodium falciparum [2] and 12% in the experiment on HepG2.
On the same counts, the results for `COc1ccc(CNC2CCN(c3ccc(NC(=O)c4cccc(Cl)c4)cc3)CC2)cc1OC` are 96%, 13% and 26%.
In the case of `Cl.O=C(C=Cc1ccc(F)cc1)NC1CCC(CCN2CCc3ccc(-c4cnccn4)cc3CC2)CC1` (stereo not given), the values for the Inhibition with Plasmodium falciparum [1], in the experiment with Plasmodium falciparum [2] and in the experiment on HepG2 were 99%, 65% and 32%, respectively.
As to `COc1ccc2ccccc2c1C=NNc1ccnc2cc(Cl)ccc12`, the Inhibition in the experiment with Plasmodium falciparum [1] is listed as 100%; with Plasmodium falciparum [2] it was 94%; in the experiment on HepG2, 20%.
Turning to `O=C(NC1CC1)c1cnc(N2CCC(Oc3ccc(Cl)cc3)CC2)c(Cl)c1`, the Inhibition came out at 86% in the experiment on Plasmodium falciparum [1], 75% in the experiment with Plasmodium falciparum [2] and 12% with HepG2.
For the compound `CCN1CCC(N(Cc2ccc(-c3ccc(Cl)cc3)cc2)C(=O)Cn2c(CCc3cccc(F)c3F)cc(=O)c3ccccc32)CC1.O=C(O)C(O)C(O)C(=O)O`, the Inhibition is reported as 99% with Plasmodium falciparum [1], 95% with Plasmodium falciparum [2] and 100% in the experiment on HepG2.
As for `COc1ccc(OCCCON)cc1.Cl`, the figures for the Inhibition with Plasmodium falciparum [1], in the experiment on Plasmodium falciparum [2] and in the experiment with HepG2 were 98%, 0% and 3%, respectively.
On the same counts, the results for `CN1CCCc2ccc(NC(=O)c3cc(-c4ccc(Cl)cc4)cs3)cc2C1.O=C(O)C(F)(F)F` are 94%, 40% and 35%.
On the same counts, the results for `c1ccc(CCNc2ncnc3c2[nH]c2ccccc23)cc1` are 95%, 94% and 50%.
On the same counts, the results for `COc1cc(N(Cc2ccc(F)cc2)C(=O)c2ccc(-c3ccccc3)cc2)ccc1OCCN1CCCC1.Cl` are 93%, 4% and 11%.
As to `CCC(C)NS(=O)(=O)c1ccc2nc(Nc3ccc(C)c(Cl)c3)n(C(C)C(C)C)c2c1` (stereo not given), the results for the Inhibition with Plasmodium falciparum [1], with Plasmodium falciparum [2] and in the experiment with HepG2 were 98%, 98% and 22%, respectively.
With `CS(=O)(=O)c1ccc(CCNCc2ccc(-c3ccc(CN(C(=O)C4CC(=O)c5ccccc54)C4CCN(Cc5ccccc5)CC4)cc3)nc2)cc1.O=C(O)C(F)(F)F` (stereo not given), the Inhibition in the experiment on Plasmodium falciparum [1] is on record as 100%; in the experiment with Plasmodium falciparum [2], 49%; in the experiment on HepG2 it was 9%.
As for `CC(C)c1ccc(NC(=O)c2cccc(CN3CCCN(Cc4cccc(O)c4)CC3)c2)cc1.O=C(O)C(F)(F)F`, the Inhibition in the experiment on Plasmodium falciparum [1] is listed as 97%; in the experiment on Plasmodium falciparum [2] it was 33%; with HepG2, 25%.
On the same counts, the results for `O=C(NCC(NCCCNc1cc(=O)c2ccccc2[nH]1)c1cc(Br)cc(Br)c1)C1=CCCC1` (stereo not given) are 96%, 48% and 0%.
On the same counts, the results for `CC(=O)Nc1cccc(C(=O)Nc2cccc(-c3ccc(-c4nc5cc(F)ccc5[nH]4)s3)c2)c1` are 94%, 30% and 88%.
On to `COc1cc(OC)cc(-c2nn(-c3ccc([N+](=O)[O-])cc3Cl)c(=S)n2CC2CCCO2)c1` (stereo not given), for which the Inhibition in the experiment with Plasmodium falciparum [1] worked out at 98%; in the experiment on Plasmodium falciparum [2] it was 98%; with HepG2, 5%.
As to `CNCCNCc1cccc(-c2cccc(-c3nc4cc(C(F)(F)F)ccc4[nH]3)c2)c1.O=C(O)C(F)(F)F`, the Inhibition in the experiment with Plasmodium falciparum [1] worked out at 100%; with Plasmodium falciparum [2] it was 97%; with HepG2 it was 22%.
On the same counts, the results for `CN(Cc1cc(C(F)(F)F)cc(C(F)(F)F)c1)C(=O)C1CNCC1c1ccc(F)cc1.Cl` (stereo not given) are 92%, 4% and 1%.
On the same counts, the results for `Cc1ccccc1-c1nc2c(CN3CCC(O)(c4ccccc4)CC3)c(O)ccc2[nH]1` are 92%, 61% and 27%.
Consider `c1ccn2c(Sc3ncnc4sccc34)ncc2c1`, for which the Inhibition in the experiment with Plasmodium falciparum [1] is 100%; in the experiment on Plasmodium falciparum [2] it was 100%; in the experiment on HepG2, 0%.
As to `Cc1cccc(Nc2nccc(NCC(O)c3ccc(C(F)(F)F)cc3)n2)c1` (stereo not given), the Inhibition with Plasmodium falciparum [1] amounted to 100%; in the experiment with Plasmodium falciparum [2], 54%; with HepG2, 11%.
In the case of `Cc1cccc2nc(O)c([N+](=O)[O-])c(O)c12`, the Inhibition was determined as 95% with Plasmodium falciparum [1], 0% with Plasmodium falciparum [2] and 0% with HepG2.
For the compound `COc1cccc(-c2cc(C(=O)Nc3cc(Oc4ccc(O)cc4)cc([N+](=O)[O-])c3)on2)c1`, the Inhibition in the experiment with Plasmodium falciparum [1] is given as 89%; with Plasmodium falciparum [2], 30%; in the experiment with HepG2 it was 16%.
For the compound `Cc1ccc(-c2nc(Nc3ccncc3)c3ccccc3n2)s1`, the Inhibition with Plasmodium falciparum [1] amounted to 95%; in the experiment on Plasmodium falciparum [2], 34%; in the experiment on HepG2, 6%.
On the same counts, the results for `O=C(/C=C/c1ccc(Cl)c(Cl)c1)N1CCN(C(=O)Nc2cccc(C(F)(F)F)c2)CC1` are 99%, 100% and 53%.
On the same counts, the results for `COc1cc(Nc2ncc3c(C)nc(-c4cc5ccccc5[nH]4)n3n2)cc(OC)c1OC` are 91%, 65% and 19%.
On the same counts, the results for `CCCCc1ccc(Cc2cnc3nc(N)nc(N)c3c2C)cc1` are 96%, 5% and 64%.
Take `Nc1ccc2[nH]cc(C3CCN(CC4CCC(NC(=O)/C=C/c5ccccc5Cl)CC4)CC3)c2n1` (stereo not given): the Inhibition turned out to be 100% in the experiment on Plasmodium falciparum [1], 45% with Plasmodium falciparum [2] and 7% in the experiment on HepG2.
On the same counts, the results for `O=C(Nc1cccc(C(F)(F)F)c1)c1cccc(S(=O)(=O)NC2CCN(CC3CCCCC3)C2)c1.O=C(O)C(F)(F)F` (stereo not given) are 100%, 45% and 37%.
On the same counts, the results for `COc1ccc(C(=O)NCc2ccccc2-c2ccc(C(C)(C)C)cc2)cc1O` are 99%, 97% and 10%.
On the same counts, the results for `Nc1nccc2ccc(-c3ccncc3)cc12` are 96%, 95% and 19%.
Turning to `COc1cc(C(=O)NC2CCN(Cc3ccccc3)CC2)ccc1-c1nc2cc(Cl)c(C)cc2[nH]1`, the Inhibition in the experiment on Plasmodium falciparum [1] is 99%; in the experiment on Plasmodium falciparum [2], 97%; in the experiment on HepG2, 0%.
Take `N#Cc1ccc(-c2ccc(C(=O)NCCCCN3CCC(n4cnc5ccccc54)CC3)cc2)cc1`: the Inhibition is given as 94% with Plasmodium falciparum [1], 2% in the experiment with Plasmodium falciparum [2] and 15% in the experiment on HepG2.
On the same counts, the results for `COc1c(CNCCCCCCNCc2c(OC)c(OC)c3ccccc3c2OC)c(OC)c2ccccc2c1OC.CS(=O)(=O)O` are 96%, 98% and 100%.
Turning to `O=C(CCc1nc2c(cnn2-c2ccccc2)c(=O)[nH]1)NC1CCSc2ccccc21` (stereo not given), the Inhibition in the experiment on Plasmodium falciparum [1] is recorded as 95%; with Plasmodium falciparum [2], 52%; in the experiment on HepG2, 10%.
On the same counts, the results for `CN1CCN(c2ccnc3ccc(NC(=O)Nc4cccc5c(Br)cccc45)cc23)CC1.Cl` are 100%, 96% and 7%.
`O=C(NCc1cccc(F)c1)Nc1ccc(-c2ccc(-c3nc4cc(C(F)(F)F)ccc4[nH]3)cc2)cc1`: the Inhibition in the experiment on Plasmodium falciparum [1] is given as 100%; in the experiment with Plasmodium falciparum [2], 24%; with HepG2, 46%.
On the same counts, the results for `Br.Oc1ccc2nc(N3CCNCC3)nc(NCCCc3ccccc3)c2c1` are 100%, 0% and 14%.
On the same counts, the results for `O=C(O)C(F)(F)F.Oc1ccc(CCNc2nc(NCc3ccccc3Oc3ccc(C(F)(F)F)cc3)nc(N3CCNCC3)n2)cc1` are 86%, 2% and 26%.
On the same counts, the results for `COc1ccc2nccc([C@@H](O)CN3CCC(NCc4cc5cccc(O)c5c(=O)[nH]4)CC3)c2c1.Cl` are 99%, 66% and 8%.
Turning to `COc1ccc(C(=C(C)CC(C)C(=O)O)c2ccccc2)cc1` (stereo not given), the Inhibition in the experiment on Plasmodium falciparum [1] is reported as 95%; with Plasmodium falciparum [2], 0%; in the experiment with HepG2, 6%.
On the same counts, the results for `Cc1cc(CNCCCCCCCNCc2ccc(Cl)cc2)ccc1O` are 97%, 0% and 13%.
On the same counts, the results for `O=C(Nc1cccc(CN2CCCN(Cc3cccc(F)c3)CC2)c1)c1ccc(Cl)c(Cl)c1.O=C(O)C(F)(F)F` are 85%, 6% and 28%.
On the same counts, the results for `CCCCOC(=O)NCCCC[C@H](NC(=O)OC(C)(C)C)C(=O)N[C@H](C(=O)OC(c1ccccc1)c1ccccc1)[C@H]1O[C@@H](n2ccc(=O)[nH]c2=O)[C@@H]2OC(C)(C)O[C@@H]21` are 87%, 65% and 7%.
`Cn1cc(C(=O)Nc2cccc(-c3cccc(-c4nc5cc(F)ccc5[nH]4)c3)c2)n(C)c1=O`: the Inhibition in the experiment with Plasmodium falciparum [1] amounted to 98%; with Plasmodium falciparum [2], 50%; in the experiment with HepG2 it was 15%.
As to `CN(C)CCCOc1c(C(C)(C)C)cc(-c2cc(C(C)(C)C)c(OCCCN(C)C)c(C(C)(C)C)c2)cc1C(C)(C)C`, the values for the Inhibition with Plasmodium falciparum [1], in the experiment with Plasmodium falciparum [2] and with HepG2 were 100%, 99% and 25%, respectively.
On the same counts, the results for `Cc1nc(N)nc(N)c1CCCOc1cccc(Cl)c1` are 96%, 0% and 16%.
On the same counts, the results for `Cc1cccc2nc(-c3ccc(-c4ccc(NC(=O)Nc5ccc(F)c(F)c5F)cc4)cc3)[nH]c12` are 100%, 97% and 51%.
On the same counts, the results for `O=C(O)C(F)(F)F.OCC1CCN(Cc2ccc(-c3ccc(-c4nc5cc(F)ccc5[nH]4)cc3)cc2)CC1` are 100%, 95% and 17%.
With `COc1ccc(O)c(C(=O)c2cc(C#N)c(=O)n(-c3ccc(Oc4ccccc4)cc3)c2)c1`, the Inhibition with Plasmodium falciparum [1] is 97%; in the experiment on Plasmodium falciparum [2] it was 20%; in the experiment with HepG2, 22%.
Turning to `CCN1CCC(N(Cc2ccc(-c3ccc(C(F)(F)F)cc3)cc2)C(=O)Cn2c(CCc3cccc(F)c3F)cc(=O)c3ccc(OCc4ccccc4)cc32)CC1.O=C(O)C(O)C(O)C(=O)O`, the results for the Inhibition with Plasmodium falciparum [1], in the experiment on Plasmodium falciparum [2] and with HepG2 were 100%, 86% and 60%, respectively.
